# Measured values reported in PubChem BioAssay.
# Calls of active or inactive are those of the source. Unless noted, no rule for the calls is given here.
# Columns and labels:
# [1] = compound effects on lung adenocarcinoma cell viability – A549, calcein-AM fluorescence, 48 h, basal, profiling panel (AID 1162); conditions: higher = more signal; also: test concentration not given here
# [2] = compound effects on differentiated 3T3-L1 adipocyte viability – cell-based, 3T3-L1 adipocytes, calcein-AM fluorescence, 48 h, basal, profiling panel (AID 1163); conditions: 3T3-L1 adipocytes viability, higher = more signal; also: test concentration not given here
# [3] = compound effects on hepatocellular carcinoma cell viability – HepG2, calcein-AM fluorescence, 48 h, basal, profiling panel (AID 1164); conditions: higher = more signal; also: test concentration not given here
# [4] = compound effects on multiple myeloma cell viability – MM1S, calcein-AM fluorescence, 48 h, basal, profiling panel (AID 1165); conditions: higher = more signal; also: test concentration not given here
# [5] = calcein-AM signal in unstimulated myeloma cells – cell-based, calcein-AM fluorescence, 48 h, PK04 Diversity Set, profiling panel (AID 1166); conditions: RPMI8226 myeloma viability, higher = more signal;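 also: cells grown under basal conditions without added stimulus; test concentration not given here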
# [6] = JC-1 mitochondrial signal, unstimulated HepG2 cells – cell-based, JC-1 fluorescence, 24 h, 100 nL compound, profiling panel (AID 1167); conditions: HepG2 mitochondrial potential, higher = more signal; also: test concentration not given here
# [7] = JC-1 mitochondrial signal, unstimulated adipocytes – cell-based, JC-1 fluorescence, 3T3-L1 adipocytes, 24 h, 100 nL compound, profiling panel (AID 1168); conditions: JC-1 mitochondrial fluorescence, higher = more signal, called active from +8 up or from −8 down; also: test concentration not given here
# [8] = JC-1 mitochondrial signal, unstimulated myeloma cells – cell-based, JC-1 fluorescence, RPMI8226, 24 h, 100 nL compound, profiling panel (AID 1169); conditions: JC-1 mitochondrial potential fluorescence, higher = more signal; also: test concentration not given here
# [9] = JC-1 mitochondrial signal, unstimulated MM1S myeloma – cell-based, JC-1 fluorescence, 24 h, 100 nL compound, profiling panel (AID 1170); conditions: MM1S mitochondrial potential, higher = more signal; also: test concentration not given here
# [10] = resazurin metabolic signal in A549 cells – cell-based, resazurin fluorescence, 24 h, PK04 Diversity Set, profiling panel (AID 1171); conditions: A549 viability, higher = more signal, called active from +8 up or from −8 down; also: test concentration not given here
# [11] = resazurin metabolic signal in HepG2 cells – cell-based, resazurin fluorescence, 24 h, PK04 Diversity Set, profiling panel (AID 1172); conditions: HepG2 viability, higher = more signal; also: test concentration not given here
# [12] = budding yeast growth changes without added modifier – OD600, strain BY4716, 24 h, basal condition, primary screen (AID 1173); conditions: S. cerevisiae BY4716 growth, OD600, 24 h; higher = more signal, called active from +8 up or from −8 down
# [13] = viability profiling in MM1S myeloma cells – cell-based, resazurin fluorescence, basal, 24 h, PK04 Diversity Set, profiling panel (AID 1174); conditions: higher = more signal, called active from +8 up or from −8 down; also: test concentration not given here
# [14] = target: Dihydroorotate dehydrogenase (quinone), mitochondrial (Plasmodium falciparum (isolate 3D7)) (UniProt Q08210); experiment: inhibition of P. falciparum DHODH – biochemical, C-terminal His tag, absorbance 600 nm, primary screen (AID 1175); conditions: PfDHODH enzyme, DCIP absorbance 600 nm; higher = more signal, called active from +8 up or from −8 down;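 also: recombinant parasite enzyme with a five histidine tag at its C terminus; test concentration not given here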
# [15] = inhibition of PAO1 biofilm formation – strain PAO1, LB-PBS medium, absorbance 600 nm, primary screen (AID 1176); also: test concentration not given here; conditions: P. aeruginosa PAO1 growth/biofilm, A600, 12 h; higher = more signal
# [16] = growth modulation of vineyard yeast isolate – strain RM11-1a, OD600, basal, 24 h, primary screen (AID 1177);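 also: cultures grown under basal conditions with no added stressor; test concentration not given here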; conditions: S. cerevisiae RM11-1a growth, OD600, 24 h; higher = more signal, called active from +8 up or from −8 down
# [17] = growth of efflux-deficient E. coli DRC39 – strain DRC39, OD650, 24 h, E. coli filamentation inducers, primary screen (AID 1178);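 also: growth measured as culture turbidity by optical density at 650 nm; test concentration not given here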; conditions: E. coli DRC39 acrAB, higher = more signal, called active from +8 up or from −8 down
# [18] = growth of efflux-deficient E. coli DRC39 – strain DRC39, OD650, 48 h, E. coli filamentation inducers, primary screen (AID 1179);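 also: screen aims at cell division blockers that make cells filament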; conditions: E. coli DRC39 delta-acrAB growth, higher = more signal, called active from +8 up or from −8 down
# [19] = viability profiling in RPMI8226 myeloma cells – cell-based, resazurin fluorescence, basal, 24 h, PK04 Diversity Set, profiling panel (AID 1180); conditions: higher = more signal;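 also: RPMI8826 multiple myeloma cell line at 5000 cells per well; test concentration not given here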
# [20] = target: E3 ubiquitin-protein ligase XIAP (Homo sapiens) (UniProt P98170); experiment: small molecules binding XIAP protein – biophysical, small-molecule microarray, fluorescence 635 nm, primary screen (AID 1181); conditions: higher = more signal;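 also: score merges 667 nm emission and signal to noise over triplicate slides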
# E3 ubiquitin-protein ligase XIAP (Homo sapiens), sequence (P98170 whole entry, looked up): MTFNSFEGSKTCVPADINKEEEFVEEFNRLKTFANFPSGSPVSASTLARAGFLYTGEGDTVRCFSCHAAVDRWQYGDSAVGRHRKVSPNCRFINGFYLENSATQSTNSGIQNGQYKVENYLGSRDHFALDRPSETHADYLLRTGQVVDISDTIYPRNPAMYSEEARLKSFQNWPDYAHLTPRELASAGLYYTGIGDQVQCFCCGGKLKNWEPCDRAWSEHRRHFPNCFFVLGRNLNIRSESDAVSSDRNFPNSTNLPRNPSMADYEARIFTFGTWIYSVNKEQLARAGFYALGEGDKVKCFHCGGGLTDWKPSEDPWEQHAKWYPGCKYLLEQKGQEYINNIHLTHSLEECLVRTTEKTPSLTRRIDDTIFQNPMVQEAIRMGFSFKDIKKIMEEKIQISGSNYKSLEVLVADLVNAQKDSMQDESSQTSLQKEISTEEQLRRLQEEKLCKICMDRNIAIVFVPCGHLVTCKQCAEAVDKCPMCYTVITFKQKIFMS
# Dihydroorotate dehydrogenase (quinone), mitochondrial (Plasmodium falciparum (isolate 3D7)), sequence (Q08210 whole entry, looked up): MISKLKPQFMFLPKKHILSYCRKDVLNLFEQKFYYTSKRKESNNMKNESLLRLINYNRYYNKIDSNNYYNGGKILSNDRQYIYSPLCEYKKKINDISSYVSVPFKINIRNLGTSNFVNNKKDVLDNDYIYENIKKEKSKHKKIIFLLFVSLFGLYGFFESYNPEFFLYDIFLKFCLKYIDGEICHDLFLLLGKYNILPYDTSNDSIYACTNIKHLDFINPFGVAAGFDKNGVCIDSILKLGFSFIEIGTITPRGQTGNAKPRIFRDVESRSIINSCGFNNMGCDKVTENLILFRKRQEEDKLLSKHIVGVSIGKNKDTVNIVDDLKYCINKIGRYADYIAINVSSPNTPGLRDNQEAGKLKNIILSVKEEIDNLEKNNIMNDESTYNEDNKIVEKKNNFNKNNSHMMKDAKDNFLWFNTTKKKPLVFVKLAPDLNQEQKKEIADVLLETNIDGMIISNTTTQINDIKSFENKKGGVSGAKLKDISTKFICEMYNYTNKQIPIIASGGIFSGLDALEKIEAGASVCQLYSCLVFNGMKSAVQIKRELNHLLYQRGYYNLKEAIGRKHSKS
SMILES,z-score [1],z-score [2],z-score [3],z-score [4],z-score [5],z-score [6],z-score [7],z-score [8],z-score [9],z-score [10],z-score [11],z-score [12],z-score [13],composite z-score [14],z-score [15],z-score [16],z-score [17],z-score [18],z-score [19],composite z-score [20]
CC=CC(O)C1C=CC2C(=O)NC(=O)C2N1Nc1ccccn1 (stereo not given),0.0403,-1.24,-0.154,-0.228,-0.496,0.0853,-0.288 (inactive),0.137,-0.121,-1.14 (inactive),-1.45,0.866 (inactive),-0.949 (inactive),0.434 (inactive),0.667 (inactive),1.83 (inactive),-0.837 (inactive),0.272 (inactive),-0.349,-0.031
CCC(CC)C(O)C1C=CC2C(=O)N(c3ccccc3)C(=O)C2N1Nc1ccc([N+](=O)[O-])cc1 (stereo not given),-0.878,-1.13,-0.172,0.486,-1.23,-2.25,-1.37 (inactive),0.523,-1.6,-0.517 (inactive),-0.536,0.593 (inactive),-0.89 (inactive),0.837 (inactive),0.862 (inactive),0.105 (inactive),-0.667 (inactive),-0.162 (inactive),-0.587,0.0855
C=C[C@H](C)[C@H](OC(=O)Nc1ccc(OC)cc1)c1ccc(OCCO)cc1,0.366,-0.402,0.692,-0.412,-1.83,-0.569,0.627 (inactive),-0.0376,0.873,-0.262 (inactive),-0.178,-5.91 (inactive),1.69 (inactive),-0.285 (inactive),0.413 (inactive),-0.354 (inactive),1.43 (inactive),0.465 (inactive),0.603,0.34
CC(C)C(=C=CC[C@@H](O)c1cccc(OCCO)c1)C[C@@H](O)COCc1ccccc1,1.05,1.32,0.512,0.0108,0.442,0.427,0.686 (inactive),0.46,-0.794,0.151 (inactive),0.564,-1.91 (inactive),0.301 (inactive),-3.34 (inactive),0.424 (inactive),-2.4 (inactive),0.789 (inactive),0.633 (inactive),0.47,-0.119
COCCCNC(=O)[C@@]1(Sc2ccc(C)cc2)CC(=O)N(Cc2ccccc2Cl)[C@@H]1c1ccc(CO)cc1I,0.217,0.0816,-0.115,-1.88,-2.32,-0.51,-0.695 (inactive),-0.175,-1.76,-0.268 (inactive),0.0727,-3.06 (inactive),-3.21 (inactive),-2.66 (inactive),0.242 (inactive),-1.07 (inactive),0.0085 (inactive),-0.0682 (inactive),-2.38,-0.138
CN1C(=O)C2C(C1=O)C1C=C(CCCO)C2C(C2CC2)N1Cc1cc2c(cc1Br)OCO2 (stereo not given),-0.487,0.337,-0.717,-0.172,-0.909,0.435,-0.527 (inactive),0.87,0.859,-0.477 (inactive),-0.622,-0.975 (inactive),-1 (inactive),-0.341 (inactive),0.0721 (inactive),0.0644 (inactive),-0.344 (inactive),-0.291 (inactive),-0.543,-0.113
CN1C(=O)C2C(C1=O)C1C=C(CCCO)C2C(c2cccs2)N1Cc1cc2c(cc1Br)OCO2 (stereo not given),0.952,0.225,0.557,-0.635,-1.44,-0.129,-0.859 (inactive),-0.309,0.872,-0.0723 (inactive),-0.0567,-1.67 (inactive),-0.35 (inactive),-0.539 (inactive),-0.131 (inactive),0.0034 (inactive),0.19 (inactive),-0.512 (inactive),0.0707,0.176
C=CCN1C(=O)[C@]2(O[C@H](CCO)[C@@H]([Si](C)(C)c3ccc(OC)cc3)[C@@H]2C)c2cc(NC(=O)c3ccc(OC)cc3)ccc21,-3.78,-0.562,-4.65,-2.69,-4.38,-0.446,0.96 (inactive),-0.953,-2.2,-3.7 (inactive),-4.24,-1.07 (inactive),-4.56 (inactive),-0.224 (inactive),1.98 (inactive),2.23 (inactive),0.626 (inactive),-0.723 (inactive),-6.22,0.401
Cc1c(NC(=O)/C(C#N)=C/c2ccccc2Cl)c(=O)n(-c2ccccc2)n1C,1.62,0.228,1.02,0.867,1.52,0.771,1.14 (inactive),-0.0416,-1.04,-0.357 (inactive),0.294,-1.08 (inactive),0.242 (inactive),-1.73 (inactive),0.543 (inactive),-0.688 (inactive),1.17 (inactive),1.36 (inactive),0.0753,0.197
